Source: PubChem BioAssay
MARV entry inh: Marburg virus entry inhibition; Marburg virus pseudotyped entry inhibition, cell reporter; Potency, µM (titrated, usually from 37.8 µM), for the others: at the top dose activity change, negative = inhibition, actives largely listed as inhibitors; 300,000 tested, 1.8% active; AID 540276; calls by dose curve; tested in HEK293 cells
HCV inh: inhibitors of hepatitis C virus infection. Huh7.5.1 HCVcc-Cre infection, luciferase reporter, 44 h. Potency, µM (doses to about 41.8 µM), for inactives: at the top dose activity change, negative = inhibition, hits mostly inhibitors. 340,000 tested, 3.4% active. AID 651820
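Infectious HCV cell culture screen: compound-treated cells (1,000/well, pre-plated 4 h) are infected with HCVcc-Cre at roughly 0.5 moi and grown 44 h. Infection is quantified by luciferase signal after 15 min substrate incubation at room temperature.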
FMDV antiviral: antivirals against foot and mouth disease virus. Potency, µM (doses to about 57.9 µM), inactives show at the top dose activity change, negative = inhibition, hits mostly inhibitors. FMDV antiviral cell-based qHTS. 410,000 tested, 1.2% active; calls by dose curve; tested in HEK293T cells; also: read-out not given here; nearly all actives have a fitted effect of over 45% in size
LASV entry inh: inhibitors of Lassa virus binding or cell entry | Lassa virus pseudotype entry inhibition, cell reporter | Potency, µM (titrated, usually from 37.9 µM), for inactives: at the top dose activity change, negative = inhibition, hits mostly inhibitors | 300,000 tested, 1.2% active | AID 540256; calls by dose curve; tested in HEK293 cells; also: nearly all actives have a fitted effect of over 50% in size
Sm TGR block: S. mansoni TGR enzyme inhibition; purified TGR, DTNB reduction, TNB absorbance 405 nm; Potency, µM (doses to about 114 µM), for inactives: top-dose activity change, negative = inhibition, usual class: inhibitors; 360,000 tested, 3% active; also: nearly all actives have a fitted effect of over 60% in size
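First, TGR (20 nM dispensed) and NADPH were mixed with compound. Second, a 15 min room-temperature incubation followed. Third, further NADPH and then DTNB were added to start the reaction. Finally, TNB absorbance was monitored kinetically.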
RE007 growth inh: less growth of the S. pombe RE007 Vpr strain; S. pombe RE007 Vpr strain, BacTiter-Glo ATP luminescence, 24 h; Potency, µM (highest dose often 92.2 µM), for the others: at the highest dose activity change, negative = less growth, most hits filed as inhibitors; 360,000 tested, 0.21% active; AID 651644; active = well fitted falling curve with a large enough effect; inconclusive = small, poorly fitted or top-dose-only effect; inactive = no such curve, though single readings can be large or run the other way; also: nearly all actives have a fitted effect of over 50% in size
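Fission yeast RE007 carrying one integrated HIV-1 vpr copy, seeded at OD 0.01 in PMG+AL medium with 23 nL pinned compound. Grown 24 h at 30 degrees; viability read by BacTiter-Glo luminescence after 5 min.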
Starred values were filed as active, the others as inactive; u = inconclusive; x = not tested or not shown; [ ] = remark or other dose. In the library only some 7.2% were active in any assay of this set; here they are far more common. Unless noted, calls follow the shape of the dose curve; as a rule, active = well fitted curve in the direction sought with a large enough effect; inconclusive = small, poorly fitted or top-dose-only effect, or another doubt; inactive = no such curve, though single readings can be large; an effect the other way counts as inactive or inconclusive. % is scaled to controls: 0 for no effect and ±100 for the full control effect; potency is read from the fitted curve at half-maximal effect.

SMILES | MARV entry inh | HCV inh | FMDV antiviral | LASV entry inh | Sm TGR block | RE007 growth inh
COc1cc(/C=C/C(=O)c2ccc3c(c2)OCO3)cc(OC)c1OC | x | u | 22µM* | x | -15% | -20%
O=C(COc1ccccc1Cl)Nc1ccc(N2CCN(C(=O)c3ccccc3)CC2)cc1 | x | 5µM* | 22µM* | x | 4% | 2%
CCOc1ccc(C(=O)Nc2nc(C)c(C(=O)OC)s2)cc1 | u | 18µM* | 21% | 24%[46.1 µM] | 19% | -15%
CCN(CCCCCN(C)C)Cc1cc2ccccc2o1 | 10µM* | u | 0% | u | 5% | -2%
COc1cccc(CNC(=O)CCCN2C(=O)CSc3c2c(C)nn3-c2ccccc2)c1OC | x | x | -6% | u | 0% | x
CCCCc1ccc(NC(=O)CSC2=NN3CCCC(=O)N=C3S2)cc1 | u | 11µM* | -28% | u | 0% | 27%
CC(C)C(=O)NCC(c1ccc2c(c1)OCO2)N1CCN(c2ccccc2)CC1 (configuration not stated) | x | x | -8% | 13%[46.1 µM] | 2% | x
CO/N=C(/COc1ccc(F)cc1)c1ccc(OC)cc1 | u | 6% | 9% | -21% | 25µM* | 2%
COc1ccc(-c2nc3c(c(=O)[nH]c(=O)n3Cc3ccccc3)n2Cc2ccccc2)cc1 | u | 13µM* | u | u | -6% | 19%
COCCn1c(SCC(=O)Nc2ccc(Cl)c(S(=O)(=O)N(C)C)c2)nc2ccccc21 | u | u | 28µM* | 1% | -8% | -9%
COc1ccc(Br)cc1CNC(=O)CN1C(=O)CCCc2ccccc21 | x | x | 16% | -34%[46.1 µM] | -2% | x
CC(NCCC(c1ccccc1)c1ccccc1)c1ccccc1 (configuration not stated) | u | u | 13% | 23µM* | -3% | -8%
O=C(Nc1n[nH]c2cc(-c3cc(F)ccc3F)ccc12)C1CC1 | x | x | x | 25µM* | x | x
COC(=O)CCN(C(=O)C1CCN(S(=O)(=O)c2c(C)noc2/C=C/c2ccccc2F)CC1)c1ccccc1 | x | x | -7% | 3%[46.1 µM] | -11% | x
COc1cccc(CNC(=O)c2cnn(-c3ncc4c(n3)-c3ccccc3CCC4)c2C)c1OC | x | x | 43% | x | x | x
Cc1ccc(CN2CCC(CNC(=O)Nc3cccc(Cl)c3C)C2)cc1 (configuration not stated) | u | x | -11% | -22%[46.1 µM] | -5% | x
Cc1noc(/C=C/c2ccccc2F)c1S(=O)(=O)N1CCC(C(=O)NCC(C)c2ccccc2)CC1 (configuration not stated) | x | x | -14% | 1%[46.1 µM] | -14% | x
COC(=O)COC(=O)c1ccc(Oc2nc(OC)nc(N(C)C)n2)cc1 | -8% | 3% | -19% | 3% | 2.2µM* | 39%[3.69 µM]
Cc1cn2c(=O)cc(COC(=O)c3cccc(NC(=O)c4ccc(C(C)(C)C)cc4)c3)nc2s1 | x | x | 2% | u | 9% | x
COC(=O)c1c(C)cc(OC)cc1O | x | x | 8% | x | x | x
COC(=O)Cc1ccc(NC(=S)N2CCN(c3cc(Cl)ccc3C)CC2)cc1 | u | 10µM* | u | -25% | 60% | 3%
COc1ccc(/C=N/OCC(=O)Nc2cc(C)on2)cc1OC | 1% | -10% | -13% | 13% | 2% | 2%
CC1CCc2nc3ccccc3c(C(=O)OCC(=O)N3CCc4ccccc43)c2C1 (configuration not stated) | u | u | -17% | u | -2% | 5%
COc1cc(NC(=O)c2nccnc2N)cc(C(=O)Nc2cccc(C(F)(F)F)c2)c1 | x | -18% | -16% | x | 9% | -7%
Clc1ccc(-c2nc(NCCN3CCOCC3)c3ccccc3n2)cc1 | u | u | 6% | 4% | -20% | -6%
SMILES | MARV entry inh | HCV inh | FMDV antiviral | LASV entry inh | Sm TGR block | RE007 growth inh
COc1cccc(-n2ccn(CC(=O)Nc3ccccc3F)c(=O)c2=O)c1 | x | x | u | -9%[46.1 µM] | 1% | x
C=C1SC(Nc2c(C)cc(C)cc2C)=NC12CCCCC2 | 3.5µM* | -65% | u | u | 1% | 0%
Cc1ccc2oc(C(=O)N(Cc3sccc3C)C3CCS(=O)(=O)C3)c(C)c2c1 (configuration not stated) | 3.2µM* | x | u | u | 8% | x
Cc1ccccc1NC(=S)N1CCCN(Cc2ccc(F)cc2)C1 | x | -24% | -3% | x | 6% | 12%
CCN1C(=O)CC(N2CCOCC2)C1=O (configuration not stated) | 0% | 10% | 2% | -1% | -10% | -15%
CCSc1nc(C2CC2)cc(-c2ccco2)c1C#N | -4% | u | -29% | 5% | -19% | -3%
CCCCCCCCC(=O)NCc1cc(OC)c(O)cc1I | x | x | 0% | x | x | x
CCc1ccc2occ(CC(=O)Nc3c(C(=O)Nc4ccc(OC)cc4)oc4ccccc34)c2c1 | -4%[46.1 µM] | x | -11% | -19%[46.1 µM] | -2% | x
COc1ccc(N2C(=O)CC(N3CCOCC3)C2=O)cc1 (configuration not stated) | -40% | -2% | -11% | -12% | 25µM* | u
CCOC(=O)C1CCCN(c2c(N3CCN(C4CCCCC4)CC3)c(=O)c2=O)C1 (configuration not stated) | x | 20% | 5% | x | 2% | -2%
CCN(CC)C(c1ccc(C)cc1)c1nnnn1C1CCCCC1 (configuration not stated) | -18% | 35µM* | -19% | 24% | 4% | 11%
COc1cc(C2C3=C(CCCC3=O)Nc3ccc4ncccc4c32)ccc1O (configuration not stated) | 2%[46.1 µM] | -12% | 25% | -1% | -8% | -15%
Cc1cc(/C=N\NC(=O)COc2cccc3cccnc23)c(C)n1-c1ccc(Br)cc1 | -44% | u | -19% | -12% | 0% | -5%
Cn1c(-c2cccc(F)c2)nc2c1c(=O)[nH]c(=O)n2Cc1ccccc1 | 0%[46.1 µM] | 0% | 1% | 8.9µM* | -15% | -7%
O=C(N/N=C/c1ccc(Sc2nc3ccccc3[nH]2)o1)c1ccncc1 | 21% | 10% | -21% | u | 1% | 15%
Cc1ccc(CNC(=O)CCc2nnc(Cc3ccc(-c4ccccc4)cc3)o2)o1 | 3%[46.1 µM] | 9% | -3% | -2%[46.1 µM] | 25µM* | -3%
O=C(CCSc1ccccc1)NCCSCc1ccco1 | -24% | -4% | 2% | -1% | -36% | -2%
C=CCN(c1ccccc1)S(=O)(=O)c1cccc(C(=O)NC2CCN(Cc3ccccc3)CC2)c1 | u | 14µM* | u | u | -6% | -10%
C=CCOC(=O)NC(c1ccc(F)c(F)c1)C(C(C)=O)C(=O)OC (configuration not stated) | 26%[14.2 µM] | x | x | x | x | x
CN(C)c1ncc2nc(-c3cc(F)cc(F)c3)c(=O)n(Cc3ccc(F)cc3)c2n1 | x | x | 0% | x | x | x
CCN(CC)S(=O)(=O)c1ccc(Cl)c(C(=O)Nc2nnc(C)s2)c1 | -5% | 22µM* | -22% | u | 1% | -11%
